# Assay results: PubChem BioAssay AID602412 (Johns Hopkins Ion Channel Center, 2012)
# The list shows a part of the results. The source made the active and inactive calls.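 How the source made its calls: active means calcium signal rise, corrected for plate position, at least 3 library SD high, with starting brightness within 5 such deviations; inactive means the rest.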
# Biological target: Mas-related G-protein coupled receptor member X1 (Homo sapiens) (UniProt Q96LB2)
# Test: MrgX1 receptor agonists, duplicate retest, confirmation, HEK293 cells, Fluo-4 calcium flux (AID 602412)
# Conditions: MrgX1-HEK293, Fluo-4 calcium fluorescence, FDSS; at 10 µM; active compounds read high
# Mas-related G-protein coupled receptor member X1 (Homo sapiens), sequence (Q96LB2 whole entry, looked up): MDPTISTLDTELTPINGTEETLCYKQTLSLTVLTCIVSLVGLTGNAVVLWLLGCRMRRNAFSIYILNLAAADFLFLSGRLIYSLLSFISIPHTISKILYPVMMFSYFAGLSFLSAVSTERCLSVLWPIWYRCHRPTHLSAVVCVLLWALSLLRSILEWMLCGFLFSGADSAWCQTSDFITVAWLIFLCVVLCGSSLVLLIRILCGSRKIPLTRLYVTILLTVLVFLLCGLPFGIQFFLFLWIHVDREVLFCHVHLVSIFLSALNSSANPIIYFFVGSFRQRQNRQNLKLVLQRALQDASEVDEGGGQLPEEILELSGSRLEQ
structure (smiles),measurement,value
CCCCC(=O)N/N=C/c1c(O)n(CC)c(=S)n(CC)c1=O,activation,372% (active)
